In PubChem BioAssay AID1159580 (chemical genetic matrix, 2015):
“And” between values parts separate entries of the source, which are not always exact repeats. Equal values may be shown once. Among all 5,500 compounds or so, about 2,000 (36%) were called active. Inconclusive results (about 18%) are left out. Cut-off read from the data, not from the text of the source: active = normalized growth mostly below about 0.91 (no sharp cut-off); inconclusive = no clear call, values can overlap the other calls; inactive = mostly above about 0.92. This is one part of the list.

Test: chemical genetic growth profiling, strain panel (AID 1159580);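 note: tested at 20 µM; growth read once vehicle control cultures reached saturation at 30 °C; 1 = growth at the plate median or of vehicle wells; lower values mean less growth of the strain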
Settings: S. cerevisiae deletion strains, growth OD

Measured: normalized growth

CC(C)(S)[C@@H](N)C(=O)O
inactive: locus YAL013W, strain DEP1, active compounds read low 1.02 | locus YAL021C, strain ccr4, active compounds read low 1.01 | locus YAL026C, strain drs2, active compounds read low 1.01 | locus YAL030W, strain snc1, active compounds read low 1.01 | locus YBL061C, strain skt5, active compounds read low 1 | locus YBR009C, strain hhf1, active compounds read low 0.992 | locus YBR021W, strain FUR4, active compounds read low 1.03 | locus YBR023C, strain chs3, active compounds read low 1.01 | locus YBR171W, strain sec66, active compounds read low 1.01 | locus YBR229C, strain ROT2, active compounds read low 1.01 | locus YBR231C, strain swc5, active compounds read low 1 | locus YBR279W, strain paf1, active compounds read low 0.997 | locus YCL011C, strain gbp2, active compounds read low 1 | locus YCL016C, strain dcc1, active compounds read low 1 | locus YCL029C, strain bik1, active compounds read low 0.991 | locus YCL061C, strain MRC1, active compounds read low 1.01 | locus YCL069W, strain vba3, active compounds read low 0.993 | locus YCR088W, strain abp1, active compounds read low 1.01 | locus YDL005C, strain med2, active compounds read low 0.995 | locus YDL035C, strain GPR1, active compounds read low 1.01 | locus YDL040C, strain nat1, active compounds read low 1 | locus YDL074C, strain BRE1, active compounds read low 1.03 | locus YDL101C, strain DUN1, active compounds read low 1.03 | locus YDL134C, strain PPH21, active compounds read low 1.01 | locus YDL185W, strain tfp1, active compounds read low 0.988 | locus YDL192W, strain arf1, active compounds read low 0.984 | locus YDR001C, strain nth1, active compounds read low 1 | locus YDR069C, strain doa4, active compounds read low 0.997 | locus YDR101C, strain arx1, active compounds read low 0.986 | locus YDR137W, strain rgp1, active compounds read low 1.05 | locus YDR150W, strain NUM1, active compounds read low 1.01 | locus YDR159W, strain sac3, active compounds read low 0.994 | locus YDR162C, strain NBP2, active compounds read low 1 | locus YDR195W, strain ref2 0.997 | locus YDR297W, strain sur2, active compounds read low 1.01 | locus YDR318W, strain mcm21, active compounds read low 0.994 | locus YDR334W, strain swr1, active compounds read low 1.01 | locus YDR335W, strain msn5, active compounds read low 0.986 | locus YDR388W, active compounds read low 0.991 | locus YDR392W, strain spt3, active compounds read low 0.96 | locus YDR502C, strain sam2, active compounds read low 0.996 | locus YEL003W, strain gim4, active compounds read low 0.995 | locus YEL037C, strain rad23, active compounds read low 1 | locus YEL061C, strain CIN8 (second series), active compounds read low 0.995 | locus YEL061C, strain CIN8, active compounds read low 1.01 | locus YER015W, strain faa2, active compounds read low 1.01 | locus YER016W, strain bim1, active compounds read low 0.994 | locus YER110C, active compounds read low 0.989 | locus YER111C, strain swi4, active compounds read low 1.01 | locus YER155C, strain BEM2 (second series), active compounds read low 0.985 | locus YER155C, strain BEM2, active compounds read low 1.01 | locus YER167W, strain BCK2, active compounds read low 1.01 | locus YFR010W, strain ubp6, active compounds read low 0.998 | locus YGL078C, strain dbp3, active compounds read low 0.991 | locus YGL086W, strain mad1, active compounds read low 0.995 | locus YGL167C, strain pmr1, active compounds read low 1 | locus YGL173C, strain kem1, active compounds read low 1 | locus YGL227W, strain vid30, active compounds read low 0.992 | locus YGL240W, strain doc1, active compounds read low 1.01 | locus YGL248W, strain PDE1, active compounds read low 1.02 | locus YGL253W, strain hxk2, active compounds read low 0.993 | locus YGR135W, strain pre9, active compounds read low 0.989 | locus YGR252W, strain gcn5, active compounds read low 1.01 | locus YHR013C, strain ard1, active compounds read low 1 | locus YHR027C, strain rpn1, active compounds read low 1.03 | locus YHR030C, strain SLT2, active compounds read low 1.01 and 0.999 | locus YHR079C, strain IRE1 (second series), active compounds read low 0.987 | locus YHR079C, strain IRE1, active compounds read low 0.982 | locus YHR094C, strain hxt1, active compounds read low 0.986 | locus YHR129C, strain ARP1, active compounds read low 1.01 | locus YHR142W, strain chs7, active compounds read low 1.01 | locus YHR200W, strain rpn10, active compounds read low 1 | locus YIL066C, strain RNR3, active compounds read low 1.01 | locus YIL073C, strain SPO22, active compounds read low 0.975 | locus YIL125W, strain kgd1, active compounds read low 0.997 | locus YIR030C, strain dcg1, active compounds read low 0.989 | locus YJL092W, strain hpr5, active compounds read low 1 | locus YJL095W, strain BCK1 (second series), active compounds read low 1 | locus YJL095W, strain BCK1, active compounds read low 1.05 and 1 | locus YJL115W, strain asf1, active compounds read low 0.995 | locus YJL129C, strain trk1, active compounds read low 0.987 | locus YJL134W, strain LCB3, active compounds read low 1.01 | locus YJL154C, strain vps35, active compounds read low 0.994 | locus YJL164C, strain tpk1, active compounds read low 1.01 | locus YJL166W, strain qcr8, active compounds read low 1.01 | locus YJL168C, strain set2, active compounds read low 0.999 | locus YJL187C, strain SWE1 (second series), active compounds read low 1.01 | locus YJL187C, strain SWE1, active compounds read low 1
